SENP8 block-1 – human SENP8 protease inhibitors, primary screen, biochemical, fluorescence, Nedd8 protein substrate, uHTS. Sentrin-specific protease 8 (Homo sapiens), Q96LD8. recombinant SENP8. inhibition, % at 20 µM. 360,000 compounds, 0.64% hits; in the data active means inhibition mostly above about 40%, no sharp cut-off; inactive means mostly below about 27%
SENP6 inh – SENP6 protease inhibitors, primary screen, biochemical, luminescence, uHTS | Recombinant SENP6 catalytic domain, aminoluciferin luminescence | 330,000 compounds, 1.8% hits | inhibition, % at 10 µM | AID 2599, 2010 | Sentrin-specific protease 6 (Homo sapiens), Q9GZR1;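 active means inhibition above about 50% at the single tested dose, limit read from the data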
SENP8 block-2 – SENP8 protease inhibitors, primary screen, biochemical, luminescence; 330,000 compounds, 1.2% hits; purified SENP8, Z-RLRGG-aminoluciferin cleavage; Sentrin-specific protease 8 (Homo sapiens), Q96LD8; inhibition, % at 10 µM; in the data active means inhibition above about 50%
SENP7 inh – SENP7 protease inhibitors, primary screen, biochemical, luminescence, uHTS. recombinant SENP7, Z-RLRGG-aminoluciferin luminescence, 40 min. AID 434973, 2010. Sentrin-specific protease 7 (Homo sapiens), Q9BQF6. 330,000 compounds, 1.5% hits. inhibition, % at 5 µM;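 active means inhibition above about 50% at the single test dose, limit read from the data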
Target sequence (Q9BQF6 706-1050 limits assumed): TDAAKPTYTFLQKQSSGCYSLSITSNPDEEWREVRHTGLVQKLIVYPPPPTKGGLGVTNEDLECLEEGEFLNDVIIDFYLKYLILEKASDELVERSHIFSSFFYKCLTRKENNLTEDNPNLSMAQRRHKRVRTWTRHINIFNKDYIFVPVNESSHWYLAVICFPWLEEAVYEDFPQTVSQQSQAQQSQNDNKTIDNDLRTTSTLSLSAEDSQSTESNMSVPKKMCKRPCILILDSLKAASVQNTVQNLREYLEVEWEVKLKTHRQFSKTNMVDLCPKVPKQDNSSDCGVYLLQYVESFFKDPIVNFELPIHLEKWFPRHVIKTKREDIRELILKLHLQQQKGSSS
Platelet DG rel – inhibitors of platelet dense granule secretion, primary screen, cell-based, MLPCN, human platelets; 300,000 compounds, 0.22% hits; inhibition, %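 (compounds screened at 7.5 µM in platelet-rich plasma)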; human platelet-rich plasma, SFLLRN dense granule ATP release, luminescence;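 active means mean replicate score, as percent of positive control, at or above 50; inconclusive means mean below 50 but at least one replicate at or above 50; inactive means mean and every replicate below 50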
SENP8 confirm – SENP8 protease inhibitors, retest, confirmation, biochemical, luminescence, single concentration. shares compounds with SENP7 inh. Recombinant SENP8, Z-RLRGG-aminoluciferin luminescence, 60 min. inhibition, % at 12.5 µM. 6,200 compounds, 40% hits. AID 488912, 2010;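 active means mean inhibition across replicates above about 50%, limit read from the data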
SENP6 conf – SENP6 protease inhibitors, confirmation, biochemical, luminescence, single concentration | recombinant SENP6, Z-RLRGG-aminoluciferin luminescence | inhibition, % at 12.5 µM | AID 488915, 2010 | 6,200 compounds, 58% hits | shares compounds with SENP7 inh
SENP7 confirm – SENP7 protease inhibitors, retest, confirmation, biochemical, luminescence, single concentration; shares compounds with SENP7 inh; recombinant SENP7, Z-RLRGG-aminoluciferin luminescence, 40 min; inhibition, % at 12.5 µM; 6,200 compounds, 69% hits; AID 488917, 2010
Casp3 select – caspase-3 protease inhibitors, confirmation, selectivity assay for SENP inhibitor project, biochemical, single concentration | AID 488918, 2010 | shares compounds with SENP7 inh | inhibition, % at 12.5 µM | 6,200 compounds, 60% hits | purified caspase-3, Z-DEVD-aminoluciferin luminescence, 60 min;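 active means mean inhibition above about 50%, limit read from the data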
Target sequence (P42574 28-227 limits assumed): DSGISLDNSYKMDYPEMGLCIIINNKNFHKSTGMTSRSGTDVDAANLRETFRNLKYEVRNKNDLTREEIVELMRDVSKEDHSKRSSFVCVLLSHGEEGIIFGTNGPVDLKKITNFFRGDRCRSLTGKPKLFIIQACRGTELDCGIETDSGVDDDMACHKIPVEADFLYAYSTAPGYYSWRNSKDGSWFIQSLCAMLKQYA
SENP luc ctr – luminescence interference (SENP counter-screen); shares compounds with SENP7 inh; Pre-incubated SENP8/Z-RLRGG-aminoluciferin, luciferase luminescence interference; inhibition, % at 12.5 µM; 6,200 compounds, 39% hits; AID 488919;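 active means mean inhibition above about 50% when retested at one dose, limit read from the data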
A number is an active result; – = inactive; ? = inconclusive; · = no result shown. Shown are actives, neighbours in structure and some others; about 2.4% of the full set was active somewhere.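 How the source made its calls, unless noted: active means mean inhibition above about 50% in the one-dose retest (limit read from the data); inactive means the rest.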

SMILES	SENP8 block-1	SENP6 inh	SENP8 block-2	SENP7 inh	Platelet DG rel	SENP8 confirm	SENP6 conf	SENP7 confirm	Casp3 select	SENP luc ctr
Cc1ccc(NC(=O)Nc2ncnc3nc[nH]c23)cc1	–	–	–	–	–	·	·	·	·	·
Cc1nc(NS(=O)(=O)c2ccccc2)sc1NC(=O)OC(C)C	–	–	–	98	–	–	–	–	–	–
CCOc1ccc(OCc2ccc(C(=O)NN=Cc3ccc[nH]3)cc2)cc1	–	93	71	93	·	–	–	–	–	–
CC(=O)c1cccc(NC(=O)Nc2ccc3c(c2)CCC3)c1	–	–	–	–	–	·	·	·	·	·
CC1CCCCN1S(=O)(=O)c1cccc(S(=O)(=O)N2CCOCC2)c1 (stereo not given)	–	–	–	–	–	·	·	·	·	·
O=C(COc1ccc(Cl)cc1Cl)Nc1ccc(Cl)cn1	–	84	72	–	–	–	–	–	59	–
Cc1ccccc1NC(=O)c1ccc(Cn2cc([N+](=O)[O-])cn2)o1	–	–	–	–	–	·	·	·	·	·
CN(C)c1ccc(C=Nc2cnn(C)c2C(N)=O)cc1	–	73.0	67.6	77.5	·	–	–	78.5	62.5	–
COc1cccc(-c2ccc(SCc3ccccn3)nn2)c1	–	–	59	80	–	75	67	92	86	78
CC(C)[C@H](NC(=O)c1ccc(Cl)cc1Cl)C(=O)NNC(=O)c1ccco1	–	–	–	–	·	·	·	·	·	·
O=C(CNC(=O)c1ccco1)N/N=C/c1cccs1	–	–	–	–	–	·	·	·	·	·
CCn1c(O)c(C=Nc2ccccc2)sc1=S	·	80.8	68.8	69.7	–	–	50.9	95.5	60.9	–
Brc1cccc(-c2nnc(-c3ccccc3)o2)c1	–	87	70	79	·	–	71	93	59	–
CCOC(=O)NC(=O)/C(N=Nc1cccc(C(F)(F)F)c1)=C(\C)O	–	–	–	–	–	·	·	·	·	·
c1ccc(-c2noc(-c3ccc4c(c3)OCO4)n2)nc1	–	98	98	–	95	–	97	103	98	–
CC(=O)c1cccc(NC(=O)c2ccc3c(c2)CCCC3)c1	–	–	–	–	–	·	·	·	·	·
COC(=O)c1ccc(CN2CCN(C(C)C)C(CCO)C2)cc1 (stereo not given)	–	–	–	–	–	·	·	·	·	·
CCC(CC)c1ncc[nH]1	–	–	–	–	–	·	·	·	·	·
C=CCNc1ncnc2c1[nH]c1ccc(C)cc12	–	–	–	–	–	·	·	·	·	·
COc1cccc(N2CC(NS(=O)(=O)c3cccnc3)CC2=O)c1 (stereo not given)	–	–	–	–	–	·	·	·	·	·
Cn1c(=N)n(CC(=O)c2ccc(F)cc2)c2ccccc21	–	62	–	–	·	–	–	–	–	62
CCNC(=O)COc1ccc(-c2ccccc2)cc1	–	–	–	–	–	·	·	·	·	·
CC1CCN(c2ccc(-c3cccc(NC(=O)C(F)(F)F)c3)nn2)CC1	–	–	–	–	–	·	·	·	·	·
Cc1ccc(-n2nc3ccc(N)cc3n2)c(C)c1	–	78.2	64.7	–	–	–	–	–	–	–
CC(NC(=S)NCc1ccccc1)C12CC3CC(CC(C3)C1)C2 (stereo not given)	–	–	–	–	–	·	·	·	·	·
SMILES	SENP8 block-1	SENP6 inh	SENP8 block-2	SENP7 inh	Platelet DG rel	SENP8 confirm	SENP6 conf	SENP7 confirm	Casp3 select	SENP luc ctr
COc1cccc(CN(C)C(=O)CSc2nc3ccccc3[nH]2)c1OC	–	–	–	–	–	·	·	·	·	·
NS(=O)(=O)c1ccc(N/N=C2/CCCCC2C2CCCCC2)c([N+](=O)[O-])c1 (stereo not given)	–	–	–	–	–	·	·	·	·	·
OCC[C@H]1C[C@H](O)[C@@H](O)[C@@]2(Cc3ccccc3O2)O1	–	–	–	–	·	·	·	·	·	·
C=CCOc1cccc(/C=C/c2nc3ccccc3c(=O)[nH]2)c1	–	–	–	82	–	–	–	–	–	–
Cc1ccnc(Nc2nc(-c3ccc(F)cc3)cs2)c1	–	63	–	–	–	–	–	76	–	–
O=C(NCc1ccncc1)[C@@H]1CCCN1C(=O)[C@@H]1CCCN1C(=O)c1ccccc1Cl	–	·	·	·	·	·	·	·	·	·
O=C(N/N=C/c1ccc([N+](=O)[O-])s1)c1ccncc1	–	58	–	–	–	–	–	–	–	–
Cc1ccc(Cl)cc1N1CCN(S(C)(=O)=O)CC1	–	–	–	67	–	–	–	–	–	–
CC(=O)Oc1ccccc1-c1nc(/C=C/c2ccccc2)no1	–	61	–	70	–	–	–	–	–	–
Oc1ccc(-c2csc(-c3cccnc3)n2)c(O)c1	–	66	–	55	–	–	–	82	54	58
Nc1ccc(-c2nc3ccc([N+](=O)[O-])cc3[nH]2)cc1	–	50	–	–	–	–	–	73	–	–
CCN1CCc2c(sc(NC(=S)NC(=O)c3ccccc3)c2C#N)C1	–	56	–	–	–	–	–	–	–	–
Cc1cccc(C)c1NC(=O)CSc1n[nH]c(=O)n1C1CC1	–	–	–	–	·	·	·	·	·	·
CC(/C=N\NC(=O)c1cc(C)oc1C)=C\c1ccccc1	–	–	72	82	–	–	–	–	–	–
Clc1ccc(-c2nc(-c3ccncc3)no2)c(Cl)c1	–	63.2	58.3	76.7	–	–	–	–	–	–
NC(=O)COC(=O)c1ccccc1Oc1ccccc1	–	–	–	–	–	·	·	·	·	·
COc1ccc(-c2csc(NC(=O)c3ccco3)n2)cc1	–	56	–	–	–	–	–	75	–	–
COC(=O)c1ccc(N/C=C/C(=O)c2ccccc2)cc1	–	90	75	96	–	–	–	–	–	–
O=C(CCC(=O)OCCCC(F)(F)C(F)(F)F)Nc1ccccc1	–	–	–	99.3	–	–	–	–	–	–
Fc1ccc(-n2nnc(-c3cccnc3Cl)n2)cc1	–	74	72	81	–	73	75	92	84	74
Cc1ccc(-c2csc(C(C#N)=C3CCCC3)n2)cc1	–	–	–	–	–	·	·	·	·	·
